Source: PubChem BioAssay
PG9 binder: binders of HIV-1 gp120 antibody PG9, primary screen, biochemical, TR-FRET | hit rate 0.43% among 360,000 | AID 624416, 2012 | TR-FRET gp120-PG9 antibody binding | inhibition, % at 6.7 µM | HIV-1 gp120 / PG9 antibody interaction; in the data active = inhibition above about 8.5%
NR1D1 modulator: modulators of Rev-erb alpha DNA binding, primary screen, biochemical, FITC-DNA, fluorescence polarization, uHTS | activity, % at 10 µM | hit rate 0.79% among 370,000 | Nuclear receptor subfamily 1 group D member 1 (Homo sapiens), P20393 | Rev-erbα–FITC-DNA binding, 90 min | AID 1259318, 2017;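 active = activity above about 14%, limit read from the data; passing the limit was not always enough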
Target sequence (P20393 whole entry, looked up): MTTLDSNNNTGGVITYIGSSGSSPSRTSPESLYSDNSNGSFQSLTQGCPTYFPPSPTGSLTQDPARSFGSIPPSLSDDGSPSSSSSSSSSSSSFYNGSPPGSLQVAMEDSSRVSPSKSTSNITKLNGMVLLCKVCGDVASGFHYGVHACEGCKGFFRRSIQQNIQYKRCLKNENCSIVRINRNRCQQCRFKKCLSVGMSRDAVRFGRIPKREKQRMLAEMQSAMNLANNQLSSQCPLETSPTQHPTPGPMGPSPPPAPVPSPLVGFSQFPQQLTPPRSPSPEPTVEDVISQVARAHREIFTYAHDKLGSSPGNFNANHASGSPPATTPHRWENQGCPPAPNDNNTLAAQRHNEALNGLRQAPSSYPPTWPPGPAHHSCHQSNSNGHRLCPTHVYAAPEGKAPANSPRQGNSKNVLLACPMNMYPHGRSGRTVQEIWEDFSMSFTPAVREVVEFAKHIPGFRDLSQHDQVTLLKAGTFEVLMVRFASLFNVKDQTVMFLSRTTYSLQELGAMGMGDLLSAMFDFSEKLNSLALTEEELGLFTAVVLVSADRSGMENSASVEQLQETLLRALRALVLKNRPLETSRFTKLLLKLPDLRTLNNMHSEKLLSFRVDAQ
GC-B act: human GC-B receptor activators, primary screen, HEK293 GC-B cells, cGMP TR-FRET, EC30 CNP. activation, % at 10 µM. Atrial natriuretic peptide receptor 2 (Homo sapiens), P20594. 0% at EC30 CNP, 100% saturating CNP. hit rate 0.11% among 370,000;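 active = activation at 10 µM reaching about 35% in either raw or pattern-adjusted values, limit read from the data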
NPR1 activator: GC-A stimulated cGMP production enhancers – HEK293 GC-A cells, cGMP TR-FRET, EC30 ANP, primary screen. activation, % at 10 µM. Atrial natriuretic peptide receptor 1 (Homo sapiens), P16066. hit rate 0.14% among 370,000. AID 1671463, 2021. 0% at EC30 ANP, 100% saturating ANP; in the data active = activation above about 40%
V-ATPase pH: regulators of yeast V-ATPase proton pumping, primary screen, pHLuorin cytosolic pH fluorescence; hit rate 0.37% among 350,000; S. cerevisiae; response, % at 10 µM; AID 504577, 2011; in the data active = response mostly above about 7.3%, no sharp cut-off; inactive = mostly below about 5.4%; note: actives read high
A number is an active result; i = inactive; nt = no result shown. Hits are enriched below; roughly 1.6% of the tested compounds scored in any of these assays.

SMILES	PG9 binder	NR1D1 modulator	GC-B act	NPR1 activator	V-ATPase pH
Nc1nc(=O)n([C@@H]2CS[C@@H](CO)O2)cc1F	nt	i	nt	nt	nt
COc1ccc(CC2(CO)CCN(Cc3cccc(OC)c3OC)CC2)cc1	i	i	i	i	15
O=C(CCl)Nc1ccccc1Sc1ccc(Cl)cc1	i	i	i	45	i
Cc1c(N=C2C=CC(=O)c3ccccc32)c(=O)n(-c2ccccc2)n1C	i	i	i	73.1	i
NS(=O)(=O)c1ccc(N2CCCCS2(=O)=O)cc1	nt	i	nt	nt	nt
CCOc1ccc(C(=O)C(CCC(CN(C)C)C(=O)c2ccc(OCC)cc2)CN(C)C)cc1 (stereo unspecified)	i	i	i	i	9.6
CCC(COC)Oc1cc(NCc2ccccc2)c2ncn(C(C)C)c2c1 (stereo unspecified)	i	i	57	i	i
CCOc1ccc(-n2nc3c(=S)[nH]nc(C)c3c2C)cc1	42	i	i	i	i
O=C1c2ccccc2C(=O)C1Cc1cccc2ccccc12	i	i	i	i	289
O=C(NCc1ccccc1)C1CCN(c2nc(-c3ccc(Br)cc3)cs2)CC1	nt	i	i	i	nt
CCNc1nc(NC(C)(C)C)nc(N(C#N)CC)n1	i	i	48	44	i
N=C1C(c2nc3ccccc3s2)=C(O)CN1Cc1ccccc1	i	i	i	46	i
O=C1C=CC(=O)N1CCCCCCN1C(=O)C=CC1=O	i	i	36	i	nt
COc1ccccc1N1CCN(C2=NS(=O)(=O)c3ccccc32)CC1	i	i	i	i	i
O=C(Nc1ccccc1)c1sc(Cl)nc1-c1ccccc1	i	i	i	i	i
Cc1ccc(Nc2c(-c3ccccc3)nc3cnccn23)cc1	i	i	i	48.7	i
O=C(Nc1c(-c2ccc(C(F)(F)F)cc2)nc2ncccn12)C1CC1	nt	i	i	i	nt
CCCCC(=O)N1CCN(C(=O)c2ccc3c(c2)nc(C)n3C2CCCC2)CC1	nt	i	i	i	nt
Cc1cc2cc3c(cc2nc1SCC(=O)OC(C)C)OCO3	i	i	i	i	i
CCNC(=S)N/N=C/c1cn(Cc2ccc(F)cc2)c2ccccc12	i	i	42	i	i
O=c1[nH]c(=O)c2cc3ccccc3nc2[nH]1	i	i	i	i	i
C=CCNC(=S)Nc1c(C(=O)OC)[nH]c2cc(OC)ccc12	i	i	36	i	i
CC1=C(C(=O)N2CCOCC2)C(c2ccc(C)cc2)NC(=S)N1 (stereo unspecified)	i	i	65	59	i
O=C(NCCc1c[nH]c2ccccc12)c1ccc2c(c1)ncn2C1CCCCC1	nt	i	i	i	nt
Cc1nc(N)cc(C[n+]2csc(CCO)c2C)n1	nt	i	nt	nt	nt
SMILES	PG9 binder	NR1D1 modulator	GC-B act	NPR1 activator	V-ATPase pH
C[C@H](NC(=O)OCc1ccccc1)P(=O)(O)O	nt	i	i	i	nt
CC1CCN(CCCn2c(=S)[nH]c3c(sc4ccc([N+](=O)[O-])cc43)c2=O)CC1	i	i	i	i	i
COc1ccc2c(c1)CCCN2C(=O)C1CCCN(S(=O)(=O)c2ccccc2)C1 (stereo unspecified)	nt	i	i	i	nt
COc1ccc(C2C(C(=O)Nc3cc(OC)c(OC)c(OC)c3)CCC(=O)N2c2ccc(OC)cc2)cc1 (stereo unspecified)	nt	i	i	i	nt
COc1ccc(CC(=O)Nc2sc3c(c2C#N)CC(C)(C)NC3(C)C)cc1OC	i	i	37	i	i
C#Cc1cccc(Nc2nc(NCc3ccccc3OC)nc3ccsc23)c1	i	i	i	i	nt
COC(=O)[C@]12C[C@H](CC(=O)NCc3cccs3)C(=O)N(CCc3ccc(OC)c(OC)c3)C1=C[C@H](C1CCCC1)O[C@@H]2C	nt	i	i	i	nt
C=CCN1/C(=C(\C#N)C2=NS(=O)(=O)c3ccccc32)N(C)c2ccccc21	i	i	i	i	24
Cc1ccc2nc(-c3ccncc3)c(Nc3ccccc3)n2c1	i	i	i	i	i
CC1(C)S[C@@H]2[C@H](NC(=O)[C@H](NC(=O)N3CCNC3=O)c3ccccc3)C(=O)N2C1C(=O)O (stereo partly specified)	nt	i	nt	nt	nt
O=[N+]([O-])c1c(NCCO)cc(N2CCCCC2)c2nonc12	i	i	i	i	i
Cc1cccc(-c2cccc3c4c([nH]c23)[C@@H]2C[C@H](N(C)C(=O)OCc3ccccc3)[C@H]([C@H](C)O)CN2CC4)c1	nt	i	i	i	nt
Cc1ccc2nc(NCCNC(=O)c3ccccc3)c(C#N)cc2c1	i	i	i	i	i
O=C(CNS(=O)(=O)c1c(F)cc(F)cc1Br)OCC(=O)N1CCCC1=O	i	i	i	i	13.4
O=C(/C=C\c1ccccc1)NCC(=O)N/N=C/c1ccc(O)cc1O	nt	nt	nt	nt	12.2
CCC1CCCCN1S(=O)(=O)c1ccc(NC(=O)c2nc(S(C)(=O)=O)ncc2Cl)cc1 (stereo unspecified)	i	i	i	42.4	i
COc1cc(C(C)=O)ccc1OCCCN1CCC(c2noc3cc(F)ccc23)CC1	nt	i	nt	nt	nt
COc1cccc(/C=N\N2CCN(c3ccc(C)cc3)CC2)c1O	nt	i	i	i	nt
CC(=O)Oc1ccc(N(C(C)=O)S(=O)(=O)c2ccc(Cl)cc2)c2ccccc12	i	i	i	i	18.3
COc1cc(NCc2ccccc2)c2ncn(Cc3ccccc3)c2c1	i	i	i	i	14
COc1ccc(Oc2c(Cl)cnn(-c3ccc(C(C)C)c(C)c3)c2=O)cc1	nt	i	i	i	nt
COc1ccc(-c2nc3cnccn3c2Nc2ccc(C)cc2)cc1	i	i	48.4	61.7	i
Cc1ccc(-c2nc3ccccc3s2)cc1NC(=S)NC(=O)c1ccccc1	i	i	i	i	i
COC(=O)[C@]12C[C@H](CC(=O)NCc3ccccc3)C(=O)N(Cc3ccco3)C1=C[C@H](COCc1ccccc1)O[C@@H]2C	nt	i	i	i	nt
Cc1cccc(C)c1N1C(=O)c2cccc([N+](=O)[O-])c2C1=O	i	i	i	i	i
COc1ccc(-c2nc(NC(=O)CSc3nnc4ccccn34)ns2)cc1	i	i	45	i	nt
Cc1ccc(N=Nc2ccc(O)c(P(=O)(c3ccccc3)c3ccccc3)c2)cc1	i	i	i	50	i
